# Reference: PubChem BioAssay (Tox21)
# Unmarked numbers belong to inactive results. Inconclusive results are not listed. Entries that show only a call come without a potency. Activity calls are given as the source filed them. Unless noted, the call rests on the fitted dose curve; in most records, active means well fitted curve in the direction sought with a large enough effect in the repeat runs; inconclusive means weak or mixed curves; inactive means no such curve, though single readings can be large; an effect the other way counts as inactive or inconclusive.
# How the values were obtained:
# [1] = biological target: Luciferin 4-monooxygenase (Photinus pyralis) (UniProt P08659); assay: qHTS assay to identify small molecule inhibitors of firefly luciferase (AID 1224835); further: nearly all actives have a fitted effect of over 25% in size; further: potency means the concentration at half of the fitted maximal effect
# Chain of Luciferin 4-monooxygenase (Photinus pyralis) (P08659 whole entry, looked up): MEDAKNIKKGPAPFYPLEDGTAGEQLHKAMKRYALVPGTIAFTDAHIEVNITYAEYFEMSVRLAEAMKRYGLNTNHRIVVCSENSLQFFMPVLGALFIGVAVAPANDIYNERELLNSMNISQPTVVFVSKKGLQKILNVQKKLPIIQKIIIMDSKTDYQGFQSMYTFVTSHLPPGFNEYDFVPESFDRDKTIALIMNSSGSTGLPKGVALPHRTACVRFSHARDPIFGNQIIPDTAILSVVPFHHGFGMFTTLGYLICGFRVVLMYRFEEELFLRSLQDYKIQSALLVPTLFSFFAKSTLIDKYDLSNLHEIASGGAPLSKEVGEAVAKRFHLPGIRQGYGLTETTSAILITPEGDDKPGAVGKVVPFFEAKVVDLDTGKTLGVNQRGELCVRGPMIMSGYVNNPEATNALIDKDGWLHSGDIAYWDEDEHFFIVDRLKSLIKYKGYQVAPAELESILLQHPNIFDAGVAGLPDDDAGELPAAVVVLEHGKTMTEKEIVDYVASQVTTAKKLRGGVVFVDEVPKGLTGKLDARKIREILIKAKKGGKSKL
# Procedure, shortened: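 Quantitative HTS format; KM concentrations of both substrates. Purified P. pyralis FLuc activity quantified from luminescence images.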
# [2] = biological target: Nuclear receptor subfamily 1 group I member 3 (Homo sapiens) (UniProt Q14994); assay: qHTS assay to identify small molecule agonists of the constitutive androstane receptor (CAR) signaling pathway (AID 1224839); further: nearly all actives have a fitted effect of over 15% in size; further: potency means the concentration at half of the fitted maximal effect;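 on activation: HepG2 cells stably carrying human CAR and a CYP2B6 luciferase reporter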
# Chain of Nuclear receptor subfamily 1 group I member 3 (Homo sapiens) (Q14994 whole entry, looked up): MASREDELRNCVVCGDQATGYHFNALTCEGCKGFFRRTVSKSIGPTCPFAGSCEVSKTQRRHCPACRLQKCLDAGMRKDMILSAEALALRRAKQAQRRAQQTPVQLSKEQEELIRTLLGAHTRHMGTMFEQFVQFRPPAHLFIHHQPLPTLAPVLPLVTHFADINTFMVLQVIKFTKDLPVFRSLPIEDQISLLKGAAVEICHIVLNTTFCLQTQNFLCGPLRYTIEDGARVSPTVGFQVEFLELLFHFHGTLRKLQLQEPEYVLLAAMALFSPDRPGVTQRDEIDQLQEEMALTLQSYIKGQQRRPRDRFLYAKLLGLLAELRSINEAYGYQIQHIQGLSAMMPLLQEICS
# Procedure, shortened: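 Readout: firefly luciferase luminescence via ONE-Glo. System: HepG2 double-stable for hCAR and CYP2B6-2.2kb. Conditions: 15-point compound titration, PK11195 at 0.75 uM final, 24 h incubation.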
# [3] = qHTS assay to identify small molecule antagonists of the estrogen related receptor signaling pathway with the pleiotropic PPARgamma coactivator (PGC) from Tox21 10K library - cell viability counter screen (AID 1224840; active means well fitted cell-killing curve with a large enough effect in the repeat runs, not every such curve was filed as active; further: nearly all actives have a fitted effect of over 40% in size)
# Procedure, shortened: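 PGC/ERR cells were seeded at 2,000 cells/well and left 6 hours at 37 C/5% CO2 before pin-tool addition of compounds in DMSO. After 17.5 hours at 37 C, CellTiter-Fluor was added and fluorescence read 30 minutes later.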
# [4] = qHTS assay to identify small molecule antagonists of the estrogen related receptor signaling pathway with the pleiotropic PPARgamma coactivator (PGC) from Tox21 10K library (AID 1224841; call rule not given here; further: actives are mostly falling curves and most rising ones were filed inactive; nearly all actives have a fitted effect of over 50% in size; further: potency means the concentration at half of the fitted maximal effect)
# Procedure, shortened: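 PGC/ERR reporter cells were seeded at 2,000 cells/well and held 6 hours at 37 C/5% CO2 before pin-tool addition of compounds in DMSO. After 18 hours at 37 C, One-Glo was added and luminescence read after 30 minutes at room temperature.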
# [5] = qHTS assay to identify small molecule agonists of the estrogen related receptor signaling pathway with the pleiotropic PPARgamma coactivator (PGC) from Tox21 10K library (AID 1224842); further: nearly all actives have a fitted effect of over 15% in size; further: potency means the concentration at half of the fitted maximal effect
# Procedure, shortened: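 PGC/ERR reporter cells (NTP line) were seeded 2,000 per well, rested 6 h at 37 C/5% CO2, then pin-dosed with compounds in DMSO for 18 h at 37 C; luciferase read by One-Glo luminescence after 30 min at room temperature.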
# [6] = biological target: Thyrotropin receptor (Homo sapiens) (UniProt P16473); assay: qHTS assay to identify small molecule agonists of the thyroid stimulating hormone receptor (TSHR) signaling pathway (AID 1224843; calls by dose curve; further: nearly all actives have a fitted effect of over 45% in size)
# Chain of Thyrotropin receptor (Homo sapiens) (P16473 whole entry, looked up): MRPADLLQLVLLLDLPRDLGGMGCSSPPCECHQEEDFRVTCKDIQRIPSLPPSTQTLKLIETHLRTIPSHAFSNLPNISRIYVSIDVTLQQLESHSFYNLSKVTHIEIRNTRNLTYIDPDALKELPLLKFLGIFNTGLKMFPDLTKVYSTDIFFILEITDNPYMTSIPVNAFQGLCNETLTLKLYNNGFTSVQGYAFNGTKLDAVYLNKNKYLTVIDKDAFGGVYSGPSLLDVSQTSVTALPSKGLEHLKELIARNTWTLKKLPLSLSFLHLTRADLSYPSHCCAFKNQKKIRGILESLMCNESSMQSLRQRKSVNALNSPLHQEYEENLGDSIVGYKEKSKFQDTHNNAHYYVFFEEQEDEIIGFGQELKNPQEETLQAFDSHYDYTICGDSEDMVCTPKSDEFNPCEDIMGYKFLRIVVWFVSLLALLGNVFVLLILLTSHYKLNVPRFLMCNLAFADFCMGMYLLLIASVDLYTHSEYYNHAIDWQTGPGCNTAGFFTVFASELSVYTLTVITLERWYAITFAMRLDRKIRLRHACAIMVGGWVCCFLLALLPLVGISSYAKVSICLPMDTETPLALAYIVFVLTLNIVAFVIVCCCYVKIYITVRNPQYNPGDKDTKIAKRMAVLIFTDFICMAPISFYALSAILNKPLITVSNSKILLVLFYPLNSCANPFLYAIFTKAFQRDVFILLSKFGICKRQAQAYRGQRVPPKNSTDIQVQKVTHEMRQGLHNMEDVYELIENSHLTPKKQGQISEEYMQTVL
# Procedure, shortened: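 TSHR-expressing HEK293 cells (800 per well) were exposed to compounds for 30 min at room temperature. cAMP was then detected by HTRF competition with cAMP-d2 and anti-cAMP cryptate, read after 1 h at room temperature. Fifteen concentrations, triplicate.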
# [7] = qHTS assay to identify small molecule agonists of H2AX (AID 1224845; active means well fitted activation curve with a large enough effect in the signal ratio in the repeat runs, not every such curve was filed as active; the % refers to the signal ratio; further: potency means the concentration at half of the fitted maximal effect)
# Procedure, shortened: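 Wild-type CHO-K1 cells plated overnight, then exposed 3 hr at 37C to compounds at 15 concentrations (0.76% DMSO). Lysed, then HTRF anti-pH2AX(S139)-cryptate/anti-H2AX-d2 detection after 24 hr at room temperature; emissions 665 and 620 nm.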
# [8] = qHTS assay to identify small molecule agonists of the hypoxia (HIF-1) signaling pathway (AID 1224846; active means well fitted activation curve with a large enough effect in the signal ratio in the repeat runs, not every such curve was filed as active; the % refers to the signal ratio)
# Procedure, shortened: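 HRE-bla ME-180 cells (beta-lactamase reporter under hypoxia response element) were plated at 2,000 cells/well in medium with 0.5% dialyzed FBS, rested 5 hrs, then given compounds in DMSO for 17 hrs at 37C, 5% CO2. Reporter induction was read with CCF4-AM FRET substrate.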
# [9] = qHTS assay to identify small molecule agonists of the estrogen related receptor (ERR) signaling pathway from Tox21 library (AID 1224849; calls by dose curve; further: nearly all actives have a fitted effect of over 15% in size); details: ERR reporter cell line, ONE-Glo luciferase, 18 h; at 92.4 µM (top of the series) unless noted
# Procedure, shortened: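 ERR reporter cell line (NTP) seeded, rested 6 h at 37 C/5% CO2, then pinned with Tox21 compounds in DMSO. After 18 h at 37 C, ONE-Glo luciferase luminescence was read following 30 min at room temperature.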
# [10] = qHTS RealTime-Glo MT Cell Viability Assay in HepG2 cells - 24 hour (AID 1224867); further: nearly all actives have a fitted effect of over 50% in size
# Procedure, shortened: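 HepG2 suspension premixed with RealTime-Glo reagents is plated at 600 cells per well and left 5 h at 37 C/5% CO2. Compounds in DMSO then go in, and bioluminescence reflecting viable cell number is recorded over 40 h.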
# [11] = A CellTox Green Cytotoxicity Assay to monitor cytotoxicity in HEK293 cells - 0 hour (AID 1224869); further: nearly all actives have a fitted effect of over 50% in size
# Procedure, shortened: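 HEK293 cells premixed with CellTox Green dye were seeded at 600 cells/well and left 5 h at 37 C/5% CO2 before pin transfer of 23 nL compound in DMSO. Fluorescence from dye bound to dead-cell DNA was read during 40 h treatment.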
# [12] = qHTS RealTime-Glo MT Cell Viability Assay in HepG2 cells - 40 hour (AID 1224870); further: nearly all actives have a fitted effect of over 50% in size; further: potency means the concentration at half of the fitted maximal effect
# Procedure, shortened: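 HepG2 cells mixed with RealTime-Glo MT reagents (NanoLuc plus cell-permeant prosubstrate) were seeded at 600 cells/well, incubated 5 h at 37 C/5% CO2, then pinned with compounds in DMSO; nonlytic luminescence tracked viability during 40 h treatment.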
# [13] = qHTS assay to identify small molecule agonists of the constitutive androstane receptor (CAR) signaling pathway - cell viability counter screen (AID 1224836); further: nearly all actives have a fitted effect of over 45% in size
# Procedure, shortened: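 Double-stable HepG2 hepatoma cells (hCAR plus CYP2B6-2.2kb) are treated for 23 h at 37 C with test compounds in 15-point concentration series. PK11195 at 0.75 uM final is co-added. Cell viability is quantified by CellTiter-Fluor.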
# [14] = qHTS assay to identify small molecule antagonists of the constitutive androstane receptor (CAR) signaling pathway - cell viability counter screen (AID 1224837); further: nearly all actives have a fitted effect of over 45% in size
# Procedure, shortened: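 HepG2 cells stably expressing hCAR and a CYP2B6-2.2kb reporter were plated and pre-incubated 4 hr at 37 C/5% CO2, then given compounds at 15 concentrations plus 50 nM CITCO (final). After 23 hr, viability was read by CellTiter-Fluor fluorescence.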
# [15] = biological target: Nuclear receptor subfamily 1 group I member 3 (Homo sapiens) (UniProt Q14994); assay: qHTS assay to identify small molecule antagonists of the constitutive androstane receptor (CAR) signaling pathway (AID 1224838); further: nearly all actives have a fitted effect of over 40% in size; further: potency means the concentration at half of the fitted maximal effect
# Procedure, shortened: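 HepG2 cells stably co-transfected with hCAR and a CYP2B6-2.2kb luciferase reporter were seeded 4 h before compound addition at 15 concentrations. Cells were stimulated with 50 nM CITCO (final) for 24 h at 37 C; luciferase luminescence was then read.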
# [16] = qHTS assay to identify small molecule agonists of the hypoxia (HIF-1) signaling pathway - cell viability counter screen (AID 1224844; calls by dose curve; further: nearly all actives have a fitted effect of over 50% in size; further: potency means the concentration at half of the fitted maximal effect)
# Procedure, shortened: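 HRE-bla ME-180 cells in medium with 0.5% dialyzed FBS were preincubated 5 hrs at 37C, exposed to compounds for 17 hrs, then viability was read as CellTiter-Glo luminescence after 30 min at room temperature, in the reporter wells.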
# [17] = qHTS assay to identify small molecule agonists of H2AX - cell viability counter screen (AID 1224847; calls by dose curve; further: top concentration of the series differs between compounds; nearly all actives have a fitted effect of over 30% in size)
# Procedure, shortened: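 For this counter screen, overnight-attached CHO-K1 cells received test compounds (15 concentrations, 0.76% DMSO final); 3 hr later at 37C, CellTiter-Glo reagent was added and luminescence recorded after 30 min at room temperature.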
# [18] = qHTS assay to identify small molecule antagonists of the estrogen related receptor (ERR) signaling pathway from Tox21 library (AID 1224848); further: nearly all actives have a fitted effect of over 50% in size; further: potency means the concentration at half of the fitted maximal effect
# Procedure, shortened: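 Cells: ERR line, 2,000/well; 6 h preincubation 37 C/5% CO2. Cpd in DMSO via pin tool; 18 h, 37 C. ONE-Glo, 30 min RT, luminescence.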
# [19] = qHTS RealTime-Glo MT Cell Viability Assay in HEK293 cells - 32 hour (AID 1224868)
# Procedure, shortened: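 Reads taken at 0, 8, 16, 24, 32 and 40 h from the same wells. HEK293 cells (600/well) carried RealTime-Glo reagents from seeding, with compound added after a 5 h settle at 37 C.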
SMILES,Potency [1],Potency [2],Potency [3],Potency [4],Potency [5],Potency [6],Potency [7],outcome [8],"activity change, positive = activation [9]",Potency [10],Potency [11],Potency [12],Potency [13],Potency [14],Potency [15],Potency [16],Potency [17],Potency [18],Potency [19]
CCOC(=O)CC(=O)C(=O)OCC,inactive,inactive,inactive,54.5 µM (active),inactive,inactive,inactive,inactive,-57.1%,inactive,inactive,inactive,–,–,–,–,–,–,–
Cc1occc1C(=O)Nc1ccc(C(=O)N2CCC(F)(F)/C(=C\C(=O)N3CCC(N4CCCCC4)CC3)c3ccccc32)cc1,inactive,inactive,–,–,inactive,inactive,inactive,inactive,-12.3% [at 42.5 µM],inactive,inactive,inactive,inactive,inactive,inactive,inactive,inactive,inactive,10.8 µM (active)
COc1cc2c(cc1OC)-c1cc(=Nc3c(C)cc(C)cc3C)n(C)c(=O)n1CC2,inactive,–,inactive,inactive,13.3 µM (active),–,inactive,inactive,-48.8% [at 42.5 µM],inactive,inactive,inactive,inactive,inactive,inactive,inactive,inactive,–,–
Cc1nccn1-c1ccc(Sc2cccc(C3(C(N)=O)CCOCC3)c2)cc1,inactive,9.69 µM (active),inactive,–,inactive,inactive,–,inactive,-58%,–,–,inactive,–,–,inactive,inactive,–,1.37 µM (active),–
O=C(CCCCCCC(=O)Nc1ccccc1)NO,inactive,inactive,inactive,–,–,inactive,inactive,inactive,–,–,inactive,4.77 µM (active),–,–,3.76 µM (active),1.69 µM (active),inactive,–,–
O=C(c1ccc(O)cc1)c1ccc(Cl)cc1,64.7 µM (active),49.6 µM (active),inactive,–,–,–,inactive,inactive,–,inactive,inactive,inactive,inactive,inactive,inactive,inactive,–,–,–
CC(=O)Oc1ccc2c(c1)CC[C@@H]1[C@@H]2CC[C@]2(C)[C@@H](O)CC[C@@H]12,24.5 µM (active),9.44 µM (active),inactive,inactive,inactive,inactive,inactive,inactive,-29.3% [at 42.5 µM],inactive,inactive,inactive,inactive,inactive,inactive,inactive,inactive,–,9.52 µM (active)
CCc1c2c(nc3ccc(OC(=O)N4CCC(N5CCCCC5)CC4)cc13)-c1cc3c(c(=O)n1C2)COC(=O)[C@]3(O)CC,inactive,inactive,inactive,–,–,inactive,–,inactive,–,inactive,–,inactive,inactive,inactive,2.98 µM (active),–,inactive,–,2.68 µM (active)
CCCCC(=O)O[C@]1(C(=O)CO)[C@@H](C)C[C@H]2[C@@H]3CCC4=CC(=O)C=C[C@]4(C)[C@@]3(F)[C@@H](O)C[C@@]21C,inactive,–,–,–,inactive,–,113 µM (active),–,-45.4%,–,inactive,inactive,inactive,inactive,–,34.7 µM (active),–,–,–
CCC(Cc1ccccc1)(C(=O)c1ccc(N2CCOCC2)cc1)N(C)C (stereo not drawn),inactive,–,inactive,–,inactive,inactive,–,inactive,-33.5%,inactive,inactive,inactive,–,inactive,–,inactive,–,17.2 µM (active),–
O=C(CCC1CCN(Cc2ccccc2)CC1)c1ccc2c(c1)NCCCC2,inactive,–,inactive,18.8 µM (active),inactive,inactive,inactive,inactive,-36% [at 42.5 µM],inactive,inactive,inactive,inactive,inactive,–,inactive,inactive,18.8 µM (active),8.49 µM (active)
O=C(CCCN1CCC(O)(c2ccc(Br)cc2)CC1)c1ccc(F)cc1,inactive,inactive,inactive,–,–,inactive,inactive,–,–,–,inactive,–,inactive,inactive,33.5 µM (active),inactive,inactive,–,9.52 µM (active)
